Screens deposited in PubChem BioAssay by National Center for Advancing Translational Sciences (NCATS).
A549 tox-1: Nrf2 qHTS screen for inhibitors: counterscreen for cytotoxicity | A549 ARE-Fluc cells, CellTiter-Fluor viability, 18-24 h | Potency, µM (highest dose often 46 µM), hits mostly inhibitors | 390,000 tested, 0.16% active
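Cytotoxicity counterscreen: CellTiter-Fluor fluorescence was measured in A549 ARE_Fluc cells after 18-24 h of compound exposure in a concentration series. The subsequent BugLite luminescent read reports ARE-luciferase activity.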
TrxR1 substrate: qHTS Assay for Substrates of Mammalian Selenoprotein Thioredoxin Reductase 1 (TrxR1): qHTS. Thioredoxin reductase 1, cytoplasmic (Rattus norvegicus), O89049. Potency, µM (titrated, usually from 114 µM). 390,000 tested, 0.01% active. purified TrxR1 substrate turnover, NADPH consumption readout; further: nearly all actives have a fitted effect of over 50% in size
Target sequence (O89049 whole entry, looked up): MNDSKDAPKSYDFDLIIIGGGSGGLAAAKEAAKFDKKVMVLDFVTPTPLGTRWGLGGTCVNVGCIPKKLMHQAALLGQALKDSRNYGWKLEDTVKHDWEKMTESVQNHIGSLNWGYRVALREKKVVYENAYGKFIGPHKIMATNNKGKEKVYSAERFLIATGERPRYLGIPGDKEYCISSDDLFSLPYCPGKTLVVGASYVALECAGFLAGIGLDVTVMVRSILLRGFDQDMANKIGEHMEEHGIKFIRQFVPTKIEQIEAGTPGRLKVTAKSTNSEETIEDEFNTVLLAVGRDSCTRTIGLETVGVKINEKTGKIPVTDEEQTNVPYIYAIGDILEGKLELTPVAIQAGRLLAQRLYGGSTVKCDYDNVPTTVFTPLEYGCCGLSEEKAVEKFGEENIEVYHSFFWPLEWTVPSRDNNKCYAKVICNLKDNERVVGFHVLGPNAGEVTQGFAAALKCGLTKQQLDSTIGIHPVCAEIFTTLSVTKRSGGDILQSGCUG
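Rat TrxR1, dispensed at 90 nM, was prereduced with 400 uM NADPH (final) for 5 min at ~22 deg C, then incubated with compound 15 min before 400 uM selenite. A first-read NADPH fluorescence drop versus no-compound background flagged substrates.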
mIDH1 inhibitor: qHTS for Inhibitors of mutant isocitrate dehydrogenase 1 (IDH1): qHTS; Potency, µM (doses to about 76.6 µM), actives largely listed as inhibitors; AID 602179, 2012; 390,000 tested, 0.093% active; IDH1-R132H enzyme, NADPH consumption, diaphorase/resazurin fluorescence; Isocitrate dehydrogenase [NADP] cytoplasmic (Homo sapiens), O75874; further: nearly all actives have a fitted effect of over 65% in size
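IDH1-R132H (0.5 ug/mL dispensed) in pH 7.5 Tris buffer was preincubated 30 min with compound, then given a substrate mix of 0.016 mM NADPH and 2 mM alpha-KG for 80 min at room temperature; remaining NADPH was read by diaphorase/resazurin fluorescence.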
Nrf2 block: Nrf2 qHTS screen for inhibitors; A549 ARE-Fluc reporter, luciferase luminescence, 18-24 h; Potency, µM (titrated, usually from 46 µM), hits mostly inhibitors; 360,000 tested, 2.1% active; AID 504444, 2011; further: nearly all actives have a fitted effect of over 60% in size
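Reporter: ARE-Fluc in A549. Exposure: 18-24 h, 37 °C, 5% CO2, 5% FBS OPTI-MEM. Readouts: fluorescent cytotoxicity (CellTiter-Fluor), then luminescent Nrf2 signal after BugLite.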
Mito fusion yeast: qHTS Assay for Small Molecule Inhibitors of Mitochondrial Division or Activators of Mitochondrial Fusion; S. cerevisiae fusion-defective mutant growth rescue, CellTiterGlo 48 h; Potency, µM (doses to about 46.1 µM), most hits filed as activators; 320,000 tested, 0.23% active; further: nearly all actives have a fitted effect of over 45% in size
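Compounds are tested for their ability to restore growth of mitochondrial fusion-defective yeast strains at non-permissive 37C in YPEG medium over 48 hours. Viability is quantified by luciferase luminescence.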
TrxR1 inh: qHTS Assay for Inhibitors of Mammalian Selenoprotein Thioredoxin Reductase 1 (TrxR1): qHTS. recombinant rTrxR1, NADPH fluorescence consumption, selenite substrate. Potency, µM (titrated, usually from 114 µM), actives largely listed as inhibitors. 390,000 tested, 1% active. AID 588453, 2011; further: nearly all actives have a fitted effect of over 65% in size
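Rat TrxR1 (90 nM in the dispensed reagent) was pre-reduced with 400 uM NADPH for 5 min at room temperature, then incubated with compound for 15 min. After 400 uM selenite was added, NADPH fluorescence (Ex 340/Em 450 nm) was followed for 8 min.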
FLuc enzyme inh: Nrf2 qHTS screen for inhibitors: Purified Fluc Biochemical Counterscreen for Hit Validation; shares compounds with Nrf2 block; purified firefly luciferase, luminescence inhibition; Potency, µM (doses to about 57.5 µM), actives largely listed as inhibitors; 1,400 tested, 4% active; AID 720522, 2013; further: nearly all actives have a fitted effect of over 65% in size
A549 tox-2: Nrf2 qHTS screen for inhibitors: A549 ARE-Fluc Cytotoxicity Counterscreen for Hit Validation; shares compounds with Nrf2 block; A549 ARE-Fluc cells, cytotoxicity counterscreen; Potency, µM (highest dose often 46.1 µM), usual class: inhibitors; 1,400 tested, 2% active; AID 720523, 2013;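 further: cells exposed to compounds for 18 to 24 hours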
Nrf2 ARE inh: Nrf2 qHTS screen for inhibitors: Nrf2 A549 ARE-Fluc Confirmation Assay for Hit Validation; shares compounds with Nrf2 block; A549 ARE-firefly luciferase reporter, luminescence; Potency, µM (highest dose often 46.1 µM), actives largely listed as inhibitors; 1,400 tested, 74% active; AID 720524, 2013; further: nearly all actives have a fitted effect of over 65% in size
Large screens that a line does not name were inactive (follow-up assays come after a bar, where shown). Hits are enriched below; roughly 3.1% of the tested compounds scored in any of these assays. The call rests on the fitted dose curve; in most records, active means well fitted curve in the direction sought with a large enough effect; inconclusive means small, poorly fitted or top-dose-only effect, or another doubt; inactive means no such curve, though single readings can be large; an effect the other way counts as inactive or inconclusive.

COc1ccccc1N1CCN(C(=O)C2CCCN(S(=O)(=O)c3ccc4c(c3)CCCN4C(C)=O)C2)CC1 (stereo unspecified)	Nrf2 block 9.2µM | FLuc enzyme inh inactive | A549 tox-2 inactive | Nrf2 ARE inh 9.2µM
CCC(=O)OCc1cnc(C)c2oc(=O)c(C(=O)Nc3ccccc3C(F)(F)F)cc12	none (no result: Nrf2 block, Mito fusion yeast)
COc1ccccc1NS(=O)(=O)c1cccc(NC(=O)Nc2ccc(Cl)cc2)c1	A549 tox-1 inconclusive, Nrf2 block inconclusive
COc1ccc(S(=O)(=O)NCc2ccccn2)cc1NC(=O)c1ccc(Cl)cc1	none
CC(C)(C)NC(=O)CSc1nc2ccc(NC(=O)CSc3nnnn3Cc3ccccc3)cc2s1	Nrf2 block 8.2µM | FLuc enzyme inh inactive | A549 tox-2 inactive | Nrf2 ARE inh 7.31µM
CCOc1ccc(CCNc2ncnc3onc(-c4ccc(Cl)cc4)c23)cc1	Nrf2 block 7.3µM (no result: Mito fusion yeast) | FLuc enzyme inh inactive | A549 tox-2 inactive | Nrf2 ARE inh 13µM
CN1/C(=C\C(=O)C[n+]2cccc(Br)c2)C(C)(C)c2ccccc21	Nrf2 block 3.3µM | FLuc enzyme inh inactive | A549 tox-2 inactive | Nrf2 ARE inh 4.1µM
COc1cc(CNCc2ccc(OC)cc2OC)cc(OC)c1	Nrf2 block 7.31µM | FLuc enzyme inh inactive | A549 tox-2 inactive | Nrf2 ARE inh inconclusive
CC(C)(C)n1ncc2c(=O)n(Cc3cccc(C#N)c3)cnc21	none (no result: A549 tox-1, mIDH1 inhibitor, Nrf2 block, Mito fusion yeast)
Cc1ccc(Nc2c(-c3ccccn3)nc3cccc(C)n23)cc1	A549 tox-1 inconclusive, Nrf2 block 6.5µM | FLuc enzyme inh inactive | A549 tox-2 inconclusive | Nrf2 ARE inh 5.2µM
Cc1cccc[n+]1CC(=O)/C=C1\N(C)c2ccccc2C1(C)C	A549 tox-1 inconclusive, Nrf2 block 5.2µM | FLuc enzyme inh inactive | A549 tox-2 inactive | Nrf2 ARE inh 7.3µM
O=C(c1ccccc1)N1CCC(c2nc(-c3ccc(S(=O)(=O)NCC4CCCO4)cc3)no2)CC1 (stereo unspecified)	Nrf2 block 3.7µM | FLuc enzyme inh inactive | A549 tox-2 inactive | Nrf2 ARE inh 5.8µM
Cc1cccn2cc(-c3cccc(S(=O)(=O)N4CC(C)OC(C)C4)c3)nc12 (stereo unspecified)	none
COc1cc(C(=S)N2CCN(C)CC2)ccc1OCC(=O)NCc1ccccc1	none
CCc1nnc(NC(=O)c2ccc(OCc3c(C)noc3C)c(OC)c2)s1	Nrf2 block 5.8µM | FLuc enzyme inh inactive | A549 tox-2 inactive | Nrf2 ARE inh inactive
O=C(CNC(=O)C(c1ccccc1)c1ccccc1)OCC(=O)c1cccc2ccccc12	none (no result: mIDH1 inhibitor, Mito fusion yeast)
CN1/C(=C\C(=O)C[n+]2ccc(C(=O)c3ccccc3)cc2)C(C)(C)c2ccccc21	Nrf2 block 5.2µM | FLuc enzyme inh inactive | A549 tox-2 inactive | Nrf2 ARE inh 5.2µM
COc1ccc(NC(=O)CC2C(=O)N(c3cccc(C)c3)C(=O)N2Cc2cccnc2)cc1 (stereo unspecified)	Nrf2 block inconclusive (no result: Mito fusion yeast)
